The target in assay [1] is T1, Aspartate--tRNA(Asp/Asn) ligase (Mycobacterium tuberculosis (strain ATCC 25618 / H37Rv)) (UniProt P9WFW3). Note: in the data most compounds retested in dose-response had high values.
T1 sequence (whole entry): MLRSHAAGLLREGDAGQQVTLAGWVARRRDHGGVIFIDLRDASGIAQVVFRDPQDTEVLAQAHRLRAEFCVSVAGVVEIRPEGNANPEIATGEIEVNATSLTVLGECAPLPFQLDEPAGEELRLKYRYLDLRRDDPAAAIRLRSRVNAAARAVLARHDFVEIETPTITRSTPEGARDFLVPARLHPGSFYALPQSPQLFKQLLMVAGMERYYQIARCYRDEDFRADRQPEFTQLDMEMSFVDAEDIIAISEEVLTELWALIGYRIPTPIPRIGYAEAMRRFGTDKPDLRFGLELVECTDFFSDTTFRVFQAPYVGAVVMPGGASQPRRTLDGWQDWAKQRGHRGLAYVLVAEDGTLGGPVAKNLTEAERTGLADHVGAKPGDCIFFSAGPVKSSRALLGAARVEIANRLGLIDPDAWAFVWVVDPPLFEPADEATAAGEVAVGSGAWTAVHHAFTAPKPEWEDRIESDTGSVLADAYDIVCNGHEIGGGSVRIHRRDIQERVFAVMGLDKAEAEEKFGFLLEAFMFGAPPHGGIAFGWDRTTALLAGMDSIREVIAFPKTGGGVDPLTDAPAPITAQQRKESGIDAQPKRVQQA
As to the kind of experiment: Assay for Asp RNA synthetase-1 from Mycobacterium tuberculosis. It counts as functional. Further details: scale not given: direction of the effect not stated beside the values. Conditions: 30 µM.

Assay [2] deals with Shiga toxin 2 (Escherichia coli O157:H7) (UniProt P09385+P09386). As to the kind of experiment: E. coli 0.157:H7 Shiga Toxin SOP - stx2 screening assay. It counts as functional. Further details: scale not given: direction of the effect not stated beside the values. Particulars: 30 µM.

For the compound `O=C(NC1CCCC1)[C@@H]1CN(Cc2nccs2)C[C@H]2OCC[C@H]21`, the Percent Effect in assay [1] is 4.4%; in assay [2] it was -7.97%.

`N#Cc1ccccc1CN1C[C@@H]2CC[C@H](C1)N(CC1CC1)C2=O`: the Percent Effect was 2.11% in assay [1] and -9.72% in assay [2].

Regarding `CC(=O)N(Cc1ncc(C(C)C)o1)C1CCN(CCn2cccn2)C1` (centres undefined), the figures for the Percent Effect in assay [1] and in assay [2] were -1.37% and 3.59%, respectively.

Take `CNc1cc(C2CCCN2Cc2ccccc2C(=O)O)ccn1` (centres undefined): the figures for the Percent Effect in assay [1] and in assay [2] were -0.938% and -8.27%, respectively.

As to `CC1=Nc2c(c(=O)[nH]n2C(C)C)C(c2cccs2)S1` (centres undefined), the figures for the Percent Effect in assay [1] and in assay [2] were 7.78% and 5.29%, respectively.

Consider `Cc1cccc(-c2noc(CN3CCC(N4CCNC4=O)CC3)n2)c1`, for which the Percent Effect is 0.152% in assay [1] and 11.2% in assay [2].

As for `Cn1cc(C(=O)NCc2cn3c(n2)CN(CC2CCOCC2)CC3)cn1`, the values for the Percent Effect in assay [1] and in assay [2] were -2.89% and -14.5%, respectively.

Consider `CCn1cnnc1C1CCN(C(=O)c2cccc3c2ccn3C)CC1`, for which the values for the Percent Effect in assay [1] and in assay [2] were -3.52% and -25.8%, respectively.

As to `CCN(C(=O)CCCOc1ccccc1F)c1ccncc1`, the Percent Effect is -2.34% in assay [1] and 1.08% in assay [2].

Turning to `c1ccc(-c2ccc3nc(C4CCN(CC5CC5)CC4)nn3c2)cc1`, the Percent Effect was 1.41% in assay [1] and -51.6% in assay [2].

For the compound `CC(C)N1CCO[C@H]2CN(C(=O)c3ccc(N(C)C)cc3)C[C@H]21`, the Percent Effect in assay [1] was 2.49%; in assay [2] it was -4.13%.

For the compound `OC(CN1CCN(Cc2ccc(F)c(F)c2)CC1)C1CC1` (centres undefined), the Percent Effect in assay [1] is -4.54%; in assay [2] it was -0.879%.

In the case of `COC(=O)CCc1c(C)nc2cc(O)nn2c1C`, the Percent Effect in assay [1] is -3.67%; in assay [2], -37.6%.

`Cc1cc(CN(C)C(=O)NC2CCCN(c3ncccn3)C2)no1` (centres undefined): the Percent Effect in assay [1] is -1.17%; in assay [2], 33.3%.

On to `CCNC(=O)c1nnc2ccc(N3CCOCC3)cc2n1`, for which the Percent Effect in assay [1] is 0.9%; in assay [2] it was -20.2%.

As for `NC(=O)COc1ccc(CNCc2ccc(F)cc2F)cc1`, the Percent Effect was -4.09% in assay [1] and -18.8% in assay [2].

Take `CCc1noc(C2CCCCN2C(=O)c2ccn(C3CCCC3)n2)n1` (centres undefined): the Percent Effect in assay [1] is -5.11%; in assay [2] it was -5.88%.

Consider `CC(c1ccc(F)c(F)c1)N1CCN(Cc2nccn2C)CC1` (centres undefined), for which the Percent Effect in assay [1] is -2.85%; in assay [2], -13.2%.

As for `Cc1[nH]c(=O)[nH]c(=O)c1CN1CCCC(CCc2c(F)cccc2F)C1` (centres undefined), the Percent Effect in assay [1] came to 0.725%; in assay [2], 0.432%.

For `COCC1CN(C(=O)CNC(C)=O)Cc2ncnn2C1` (centres undefined), the Percent Effect was 0.773% in assay [1] and -26.6% in assay [2].

For the compound `O=C(Nc1cnn(CCN2CCOCC2)c1)c1ccccn1`, the Percent Effect is -1.48% in assay [1] and 19.4% in assay [2].

With `CCOCC1CN(Cc2ccc(OC)cc2)Cc2nn(C)cc21` (centres undefined), the values for the Percent Effect in assay [1] and in assay [2] were 11.4% and -5.58%, respectively.

In the case of `CC(C)Nc1nc2c(cc1C(=O)NCC1CC1)CCNCC2`, the Percent Effect in assay [1] turned out to be 0.611%; in assay [2], 2.86%.

`O=C(c1cccnc1O)N(Cc1ccsc1)CC1CCCO1` (centres undefined): the results for the Percent Effect in assay [1] and in assay [2] were -1.37% and -27.4%, respectively.

Take `CN(Cc1cn2ccccc2n1)C1CCCN(c2cccnn2)C1` (centres undefined): the Percent Effect was 3.45% in assay [1] and -72.8% in assay [2].

With `CNC(=O)C1CCC(NC(=O)N(C)Cc2c(C)noc2C)CC1` (centres undefined), the Percent Effect in assay [1] is -3.01%; in assay [2] it was 14.3%.

As for `CCc1sc(-c2nnc(CNCCn3cc(C)cn3)o2)cc1C`, the Percent Effect in assay [1] was 2.52%; in assay [2], -107%.

As to `CC(NC(=O)c1cccs1)C(=O)NCc1cccnc1N1CCCCC1` (centres undefined), the values for the Percent Effect in assay [1] and in assay [2] were -3.06% and 11%, respectively.

Take `Cc1nn(C)c(Cl)c1CNCc1cccnc1N1CCOCC1`: the Percent Effect in assay [1] was -7.19%; in assay [2], 4.19%.

`CC(O)CN1CCC(CNCc2ccc(S(C)(=O)=O)cc2)CC1` (centres undefined): the Percent Effect in assay [1] is 3.1%; in assay [2], -4.03%.

As to `CN1CCN(Cc2ccccc2CNC(=O)c2ccc(Br)cc2F)CC1`, the Percent Effect was 2.64% in assay [1] and -9.7% in assay [2].

Take `CC(C)[C@H](NC(=O)NC1CCS(=O)(=O)C1)C(=O)NCc1cccnc1` (some centres undefined): the Percent Effect in assay [1] was -2.09%; in assay [2] it was -28.7%.

Consider `Cn1ccc(C(=O)NC2CCN(c3ncccn3)CC2)cc1=O`, for which the values for the Percent Effect in assay [1] and in assay [2] were 4.84% and 24.2%, respectively.

As for `O=C(Cc1ccsc1)N1C[C@@H]2CN(Cc3ccoc3)CCO[C@@H]2C1`, the Percent Effect in assay [1] was -1.48%; in assay [2] it was -6.92%.

For the compound `COC(=O)c1cc(C(=O)N2CCOCC2(C)C)n(-c2ccccc2)n1`, the Percent Effect in assay [1] was -4.48%; in assay [2] it was 13.3%.

For `CCSc1ccc(C(=O)Nc2c(C)nn(C(C)C)c2C)cn1`, the results for the Percent Effect in assay [1] and in assay [2] were -2.39% and -37.7%, respectively.

With `Cc1cccc2c1cnn2CCCNC(=O)C(C)C`, the Percent Effect in assay [1] is 11.8%; in assay [2], -9.88%.
